Consider 40 compounds from PubChem BioAssay (Tox21).

The structures appear in SMILES notation. Results filed as inconclusive are left out. A number with no mark means an inactive call. The call rests on the fitted dose curve; in most records, active means well fitted cell-killing curve with a large enough effect in the repeat runs; inconclusive means weak or mixed curves, or effect the other way; inactive means no such curve, though single readings can be large or run the other way.
On the % scale 0 is the no-effect control and ±100 the full control effect.

A short description of this assay: qHTS assay to identify small molecule antagonists of the retinoid-related orphan receptor gamma (ROR-gamma) signaling pathway - cell viability counter screen (AID 1159520). Further: nearly all actives have a fitted effect of over 50% in size. Particulars: Tet-on RORgamma CHO cells viability, ATP luminescence, 16 h; series mostly up to 92.4 µM; activity, negative = cytotoxicity: at the top concentration. The text has this: U.S. Tox21 Program National Center for Advancing Translational Sciences [NCATS] NIH Chemical Genomics Center [NCGC] U.S. Environmental Protection Agency [EPA] National Institutes of Environmental Health Sciences [NIEHS] National Toxicology Program [NTP] U.S. Food and Drug Administration [FDA] Tox21 Assay Overview: Nuclear steroid hormone receptors are involved in many biological processes including inflammatory responses, cell proliferation, and apoptosis. Environmental factors or compounds disrupting these nuclear receptor pathways and gene expression may promote susceptibility to immunotoxicants and autoimmune diseases. One important group of these expression factors are the retinoid-related orphan receptors. To assess compounds that may interfere with the retinoid-related orphan receptor gamma (ROR-gamma) transcription factor, a cell-based luciferase assay was used. The CHO cell-based assay utilizes a TET-inducible ROR expression factor and ROR response element-LUC reporter gene. Reporter gene activity was induced using Doxycycline Hyclate and measured after 16 hr incubation. Tet-on ROR gamma CHO cells were used to screen against the Tox21 10K compound library for cytotoxicity by measuring the viability of the cells based on the quantitation of the ATP.
Tox21 Assay Protocol Summary: Tet-on ROR gamma CHO cells were dispensed at 1,000 cells in 4 uL of culture medium per well into white wall/solid bottom 1536-well plates using a Multidrop Combi (Thermo Scientific, Waltham, MA) dispenser. Following incubation at 37 C and 5% CO2 for 4 hr, 23 nL of compounds dissolved in DMSO, positive controls or DMSO only were transferred by a Pintool station (Kalypsys, San Diego, CA) and after 2 hr incubation at 37 C, one ul of 1 uM (final concentration) of Doxycycline Hyclate was added to all the wells by using a Flying Reagent Dispenser (FRD) (Aurora Discovery, San Diego, CA). After 16 hr incubation at 37 C and 5% CO2, 5 uL of CellTiter-Glo reagent (Promega Corporation, Madison, WI) was added to each assay plate using FRD. After 30 min incubation at room temperature, luminescence was quantified on a ViewLux plate reader (Perkin Elmer, Waltham, MA).
(Quantitative high-throughput screening tests each substance at several concentrations.)
Consider `CCCCCCCCCCCCCCCBr`, for which the “activity, negative = cytotoxicity” value is -0.393% [at 42.5 µM]. The figure for `O=C(O)/C=C/c1cnc[nH]1` is 2.21%; for `CN1CCN(C2=Nc3ccccc3Sc3ccc(Cl)cc32)CC1` it is 1.29% [at 42.5 µM]; for `C1=Cc2ccccc2C1` it is 0.727%.

In the case of `CC(O)C1CCCCC1` (stereo not given), the “activity, negative = cytotoxicity” value is 3.88%. Regarding `CC(=O)NCCCS(=O)(=O)O`, the “activity, negative = cytotoxicity” value was 5.39% [at 42.5 µM]. In the case of `OCC1CC2CC1C1CCC(CO)C21` (stereo not given), the “activity, negative = cytotoxicity” value was -2.17%. Regarding `c1ccc(-c2nc[nH]c2-c2ccccc2)cc1`, the “activity, negative = cytotoxicity” value was -5.9% [at 42.5 µM].

In the case of `O=C(NN1CCCC1)NS(=O)(=O)c1ccc(Cl)cc1`, the “activity, negative = cytotoxicity” value was 5.25% [at 42.5 µM]. The figure for `CCCCCCCCCCCCCCC1CO1` (stereo not given) is 2.3%.

Turning to `C=C(C)C(=O)OCCOc1ccccc1`, the “activity, negative = cytotoxicity” value was -8.53%. The result for `SC1CCCC1` reads 6.4%. As to `CCCC[C@H]1CN(CC2CCOCC2)C(=O)OC12CCN(C1(C)CCN(C(=O)c3c(C)ncnc3C)CC1)CC2`, the “activity, negative = cytotoxicity” value was 8.22%. With `CN(C(=O)CCCOc1ccc2[nH]c(=O)ccc2c1)C1CCCCC1`, the “activity, negative = cytotoxicity” value was -2.82% [at 42.5 µM]. The figure for `O=CNc1ccccc1` is 3.82%. Consider `CCCCOC(O)CC` (stereo not given), for which the “activity, negative = cytotoxicity” value is -7.22%. The result for `C=Cc1c(C)c2cc3[nH]c(cc4nc(cc5nc(cc1[nH]2)C(C)=C5CCC(=O)O)C(CCC(=O)O)=C4C)c(C)c3C=C` reads -9.6% [at 42.5 µM]; that for `CCCCCCCCC(CO)CCCCCC` (stereo not given), -0.653%. The figure for `CC(=O)O[C@H]1C[C@@H]2CC[C@@H]3[C@H](CC[C@@]4(C)[C@H]3C[C@H]([N+]3(C)CCCCC3)[C@@H]4OC(C)=O)[C@@]2(C)C[C@@H]1N1CCCCC1` is 0.539% [at 42.5 µM]; for `O=C(O)Cc1cc(I)c(Oc2ccc(O)c(I)c2)c(I)c1` it is 8.73%; for `NCCCN(CCO)CCO` it is 15%. The figure for `CC1=CCC(C(C)C)C=C1` (stereo not given) is -5.51%. In the case of `CCOc1ccc2[nH]cc(C(=O)NCc3ccccc3)c(=O)c2n1`, the “activity, negative = cytotoxicity” value was -1.81%. Consider `COc1ccc(C(C)=O)cc1`, for which the “activity, negative = cytotoxicity” value was -3.81%.

Turning to `CN(c1nccc(=O)[nH]1)C1CCN(c2nc3ccccc3n2Cc2ccc(F)cc2)CC1`, the “activity, negative = cytotoxicity” value was 0.486% [at 42.5 µM].

Consider `NC(N)=N/N=C/c1c(Cl)cccc1Cl`, for which the “activity, negative = cytotoxicity” value was 4.74% [at 42.5 µM]. The result for `CC(=O)N(O)CCCCCNC(=O)CCC(=O)N(O)CCCCCNC(=O)CCC(=O)N(O)CCCCCN` reads -0.388% [at 42.5 µM]; that for `CCCCCc1ccc(N)cc1`, -6.07%; that for `O=C=NC1CCC(CC2CCC(N=C=O)CC2)CC1` (stereo not given), 3.79%.

As to `Cc1c(Cn2ccnc2)c2ccccc2n1CCC(=O)O`, the “activity, negative = cytotoxicity” value was 0.597% [at 42.5 µM].

For `CCN(CC)CCc1nc(-c2ccccc2)no1`, the “activity, negative = cytotoxicity” value was 0.871% [at 42.5 µM]. `C=C(C)C(=O)OCCN(C)C`: the “activity, negative = cytotoxicity” value is 1.76%. On to `CN1CCN(C2=Nc3cc(Cl)ccc3Nc3ccccc32)CC1`, for which the “activity, negative = cytotoxicity” value was -1.7% [at 42.5 µM].

Regarding `Cc1cccc(OCCOc2cccc(C)c2)c1`, the “activity, negative = cytotoxicity” value is 4.95%. The figure for `NC[C@H]1O[C@H](O[C@H]2[C@H](O)[C@@H](O[C@H]3O[C@H](CO)[C@@H](O)[C@H](N)[C@H]3O)[C@H](N)C[C@@H]2N)[C@H](O)[C@@H](O)[C@@H]1O` is 1.78% [at 8.39 µM]. The figure for `O=C(O)C(c1ccc(Cl)cc1)c1ccc(Cl)cc1` is 1.47%; for `COc1ccccc1OC(=O)Oc1ccccc1OC` it is 0.341% [at 42.5 µM]; for `CCN1CCC[C@H]1CNC(=O)c1c(OC)ccc(Br)c1OC` it is 7.55% [at 42.5 µM]. As for `C=CCCCCCC`, the “activity, negative = cytotoxicity” value was -3.8%. For `C=C(C)C(=O)OC(C)C`, the “activity, negative = cytotoxicity” value was -10.1%.
